Source: PubChem BioAssay (Broad Institute)
CFTR F508del cor = F508del CFTR correction, initial screen, CFBE line, single point. CFBE cells, YFP halide quenching; stimulated with forskolin plus potentiator P3; % fluorescence drop versus neutral controls. activity (quench increase), % at 7.58 µM. 0.36% of 350,000 active;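 active = mean added fluorescence quench of at least 8% versus neutral control, with both replicates also reaching 8%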;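 note: cells transiently co-express mutant CFTR-F508del with the halide-sensitive YFP; corrector assay measuring rescue of mutant channel to the surface after 24 h compound exposure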
EWS-Fli inh = EWS/Fli-driven NR0B1 reporter inhibitors, primary screen, A673 cells, NR0B1 luciferase, luminescence, MLPCN library; viability-normalised; inhibition, % at 12.6 µM; 0.67% of 350,000 active; AID 651661, 2012;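 active = mean inhibition of at least 50% after viability correction, with every replicate also passing that limit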;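 note: firefly luciferase signal divided by Alamar Blue viability fluorescence both relative to DMSO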
GSIS activator = GLuc luminescence reporter in INS-1E cells, primary screen for activators of glucose-dependent secretion of insulin; INS-1E GLuc reporter insulin secretion, 2-3 h; activation, % at 16.6 µM; 0.61% of 370,000 active;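 active = lowest replicate activation of at least 40%, so every replicate reaches that level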;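 note: 0% = median of neutral control wells and 100% = median of IBMX positive control wells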
RAD52 inh = RAD52 DNA annealing inhibitors, primary screen, biochemical, FRET, single point, set 2; recombinant RAD52 DNA annealing, FRET fluorescence; DNA repair protein RAD52 homolog (Homo sapiens), P43351; inhibition, % at 18.7 µM; 0.46% of 360,000 active;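 active = every replicate showing at least 50% inhibition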
Target sequence (P43351 whole entry, looked up): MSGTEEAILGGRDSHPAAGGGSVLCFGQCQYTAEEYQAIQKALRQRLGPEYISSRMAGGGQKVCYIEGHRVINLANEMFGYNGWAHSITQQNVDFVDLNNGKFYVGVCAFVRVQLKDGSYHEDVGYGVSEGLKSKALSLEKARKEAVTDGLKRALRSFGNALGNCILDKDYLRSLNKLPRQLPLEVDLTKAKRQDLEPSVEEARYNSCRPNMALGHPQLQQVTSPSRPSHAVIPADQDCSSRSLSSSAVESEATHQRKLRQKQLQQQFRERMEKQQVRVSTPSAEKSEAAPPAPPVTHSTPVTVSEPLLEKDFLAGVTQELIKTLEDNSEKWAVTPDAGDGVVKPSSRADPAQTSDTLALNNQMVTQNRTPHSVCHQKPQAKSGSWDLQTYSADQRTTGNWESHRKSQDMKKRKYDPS
RAD54 branch = inhibitors of human RAD54 branch migration, primary screen, biochemical, fluorescence, single point; DNA repair and recombination protein RAD54-like (Homo sapiens), Q92698; RAD54 Holliday junction branch migration, FAM/BHQ fluorescence; inhibition, % at 10.4 µM; 0.14% of 360,000 active;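 active = mean normalized replicate activity at least 40 and at least half of replicates scoring 40 or more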;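 note: 0% = median of neutral control wells and 100% = median of positive control wells; inhibitors cause a drop in the FAM fluorescence signal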
LGR2 antag = inhibitors of bursicon-induced LGR2 CRE-luciferase signal, primary screen, cell-based, HEK293, CRE-luciferase reporter, bursicon stimulation | bursicon-stimulated, 4 h | 0.35% of 380,000 active | AID 720647, 2013 | inhibition, % at 9.99 µM | Drosophila bursicon receptor LGR2 (rickets);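 active = drop in luminescence signal, shown as inhibition above about 50% in the replicate tests, limit read from the data, passing the limit was not always enough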;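 note: agonist challenge used bursicon conditioned medium at about half maximal strength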
Starred values were filed as active, the others as inactive; i = inactive; . = no result given. Only some compounds are listed: those with a hit (about 1.8% of all), similar ones and a draw of the others.

SMILES	CFTR F508del cor	EWS-Fli inh	GSIS activator	RAD52 inh	RAD54 branch	LGR2 antag
NC[C@H]1O[C@@H](n2ccc(N)nc2=O)[C@H](O)[C@@H]1O	-4	8	-6	-27	-5	-21
COc1cc(/C=C2/SC(=S)N(Cc3ccccc3)C2=O)cc(Cl)c1O	8.1*	14	-37	i	i	9
O=C(C[C@@H]1CC[C@@H]2[C@H](COC[C@@H](O)CN2Cc2cc(F)cc(F)c2)O1)Nc1nccs1	1	-4	-18	5	-9	-9
CCC(C)n1c(SCC(=O)Nc2ccc3[nH]c(=O)[nH]c3c2)nc2ccccc2c1=O (centres undefined)	0	0	30	-7	1	-11
COc1ccc(-c2nc3ccc(C)cc3c(=O)o2)cc1OC	-2	-9	-2	-1	-7	2
O=[N+]([O-])c1cc(-c2ncccn2)c([N+](=O)[O-])s1	-1	61*	-8	-18	-4	17
CCOC(=O)c1cnc2c(C)cc(Cl)cc2c1NCCCN1CCOCC1	3	15	6	12	57*	-7
COc1cccc(CC(=O)Nc2cc(S(=O)(=O)N3CCOCC3)ccc2N2CCN(C)CC2)c1	1	6	4	-10	-8	11
O=C(NCc1ccccc1)C(=O)Nc1cccc(C(=O)O)c1	-2	57*	2	-15	-6	84*
O=C(c1cccc(F)c1)N1CC(=O)N2[C@@H](CO)[C@@H](c3ccc(C#Cc4ccc(F)cc4)cc3)[C@@H]2C1	8.2*	6	-7	-7	.	2
Cn1nccc1-c1ccc(C(=O)Nc2cccc(NS(C)(=O)=O)c2)c2occc12	3	-44	2	-9	-15	-33
O=C(Oc1ccc2c(c1)OCO2)c1cc2c(s1)CCC2	.	.	46*	.	21	.
COC(=O)CSc1n[nH]c(-c2cccnc2)n1	-3	3	-3	-2	12	5
CCOc1cc2c(cc1O)CCC1C2CCC2(C)C(O)CCC12 (centres undefined)	3	55*	-12	-12	.	-3
COc1ccc(C(=O)OCC(=O)NC(=O)NC2CCCC2)cc1OC	3	-4	56*	-6	-22	-4
COC(=O)CCC(=O)NC(=S)Nc1sc(C)c(C)c1C(N)=O	.	.	-36	.	.	-18
Cc1cc(NC(=O)CCCOc2ccc(Cl)cc2Cl)no1	.	.	.	.	-1	.
O=c1c(-c2ccccc2)c(O)c2c(n1-c1ccccc1)CCCC2	.	.	10	.	.	10
CCC(=O)N1CC2(CCN(Cc3ccc(Cl)cc3)CC2)c2c(n(C)c3cc(OC)ccc23)[C@H]1CO	14*	11	-16	20	.	-16
O=C1/C(=C\c2ccc(O)cc2)SC(=S)N1Cc1ccccc1	26*	14	-60	-364	-37	-26
Cc1ccc(-c2ccc3c(c2)O[C@@H](CN(C)Cc2ccccn2)[C@H](C)CN([C@H](C)CO)S3(=O)=O)cc1	16*	65*	-30	12	1	5
Cc1cc2ncn(CCC(=O)NC(C)(C)C)c2cc1C	1	2	-14	-13	.	6
COC(=O)c1ccccc1NC(=O)Cn1cnc([N+](=O)[O-])c1	0	-6	19	6	1	6
Cc1nc2ccc(NC(=O)c3ccccc3)cc2s1	3	-61	-14	-222	.	-123
COc1ccc(C(=O)NOCc2ccccc2)cc1	2	14	-1	-6	-3	73*
O=C(NCC(c1ccco1)N1CCc2ccccc21)c1ccccc1F (centres undefined)	2	10	2	-6	-10	17
COc1ccc2c(c1)N(C)/C(=C/c1cccc[n+]1C)S2	2	38	-28	24	51*	-36
COC(=O)C[C@H]1CC[C@H]2[C@H](COc3ccc(NC(=O)Nc4ccc(C#N)cc4)cc3C(=O)N2C)O1	1	42	0	-28	0	-2
CCc1nc2c(nnn2Cc2ccc(F)cc2)c(=O)[nH]1	.	.	60*	-15	-10	-15
